# Measurements: publication PMC8384837, “Expanding the binding specificity for RNA recognition by a PUF domain”
# Key:
# Test in all cases: yeast three-hybrid, YBZ-1, SC-Leu-His + 0.5 mM 3-AT, 4 days
# Settings in all cases: tags: N-Gal4 AD-HA kept; label: inside an RPR1-promoter hybrid RNA with tandem MS2 sites; ssRNA
# [1] = target: PUM1 PUF domain R5-KHS (Homo sapiens, UniProt Q14671 828-1176, C1007K;R1008H;Q1011S)
# In short: (§1)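 Pumilio-1 PUF domain libraries, randomized (NNK) at the three base-contacting residues of each repeat, were co-expressed with matching RNA elements from a centromeric plasmid in strain YBZ-1 (LexA–MS2 coat fusion, HIS3 reporter). Transformants were plated on SC-Leu (input) and SC-Leu-His + 0.5 mM 3-AT (selection) for four days, and repeat regions were PCR-amplified and Illumina-sequenced. The interaction score is the log2 change in variant frequency from input to selection, with pseudocount 1 where absent.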
# [2] = target: PUM1 PUF domain R4-AQY (Homo sapiens, UniProt Q14671 828-1176, N971A;H972Q;Q975Y)
# In short: as §1
# [3] = target: PUM1 PUF domain R4-AYP (Homo sapiens, UniProt Q14671 828-1176, N971A;H972Y;Q975P)
# In short: as §1
# [4] = target: PUM1 PUF domain R4-WGS (Homo sapiens, UniProt Q14671 828-1176, N971W;H972G;Q975S)
# In short: as §1
# [5] = target: PUM1 PUF domain R3-EFG (Homo sapiens, UniProt Q14671 828-1176, C935E;R936F;Q939G)
# In short: as §1
# [6] = target: PUM1 PUF domain R5-DHK (Homo sapiens, UniProt Q14671 828-1176, C1007D;R1008H;Q1011K)
# In short: as §1
# [7] = target: PUM1 PUF domain R5-VYY (Homo sapiens, UniProt Q14671 828-1176, C1007V;R1008Y;Q1011Y)
# In short: as §1
# [8] = target: PUM1 PUF domain R3-SWL (Homo sapiens, UniProt Q14671 828-1176, C935S;R936W;Q939L)
# In short: as §1
# [9] = target: T1, PUM1 PUF domain R6-CWA (Homo sapiens, UniProt Q14671 828-1176, N1043C;Y1044W;Q1047A)
# T1 sequence: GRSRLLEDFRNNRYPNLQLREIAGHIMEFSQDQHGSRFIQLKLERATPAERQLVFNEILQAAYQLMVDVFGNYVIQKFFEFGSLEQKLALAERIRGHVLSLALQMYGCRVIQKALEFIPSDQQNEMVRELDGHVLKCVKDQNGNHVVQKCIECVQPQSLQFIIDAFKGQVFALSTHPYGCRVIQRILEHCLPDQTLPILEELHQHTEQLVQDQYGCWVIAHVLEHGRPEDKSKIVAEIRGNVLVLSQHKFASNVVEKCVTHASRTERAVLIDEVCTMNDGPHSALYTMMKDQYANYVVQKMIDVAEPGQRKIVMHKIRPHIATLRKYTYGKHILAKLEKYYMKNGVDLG
# In short: as §1
# [10] = target: PUM1 PUF domain R8-KFG (Homo sapiens, UniProt Q14671 828-1176, N1122K;Y1123F;Q1126G)
# In short: as §1
# [11] = target: PUM1 PUF domain R1-RCM (Homo sapiens, UniProt Q14671 828-1176, S863R;R864C;Q867M)
# In short: as §1
# [12] = target: PUM1 PUF domain R4-ANL (Homo sapiens, UniProt Q14671 828-1176, N971A;H972N;Q975L)
# In short: as §1
# [13] = target: PUM1 PUF domain R4-SPR (Homo sapiens, UniProt Q14671 828-1176, N971S;H972P;Q975R)
# In short: as §1
# [14] = target: PUM1 PUF domain R2-EWA (Homo sapiens, UniProt Q14671 828-1176, N899E;Y900W;Q903A)
# In short: as §1
# [15] = target: PUM1 PUF domain R5-NPR (Homo sapiens, UniProt Q14671 828-1176, C1007N;R1008P;Q1011R)
# In short: as §1
sequence,measurement,setting,value
GGCUAGAACUAGUGGAUCCCCCGGCGCCCGGCGGCUCGAGCCCGGGUAAGUGUAAAUAGUCUGCAUGCCGCCGGGCGCCAUGCCUGCAGGUCGACUCUAGAAAACAUG,binding signal,[1],2.33 log2 enrichment (interaction score)
same,binding signal,[2],3.35 log2 enrichment (interaction score)
same,binding signal,[3],7.85 log2 enrichment (interaction score)
same,binding signal,[4],3.11 log2 enrichment (interaction score)
same,binding signal,[5],4.8 log2 enrichment (interaction score)
same,binding signal,[6],2.94 log2 enrichment (interaction score)
same,binding signal,[7],2.98 log2 enrichment (interaction score)
same,binding signal,[8],3.24 log2 enrichment (interaction score)
same,binding signal,[9],4.17 log2 enrichment (interaction score)
same,binding signal,[10],6.69 log2 enrichment (interaction score)
GGCUAGAACUAGUGGAUCCCCCGGCGCCCGGCGGCUCGAGCCCGGGUAAGUGUAAAUGGUCUGCAUGCCGCCGGGCGCCAUGCCUGCAGGUCGACUCUAGAAAACAUG,binding signal,[11],0.08 log2 enrichment (interaction score)
GGCUAGAACUAGUGGAUCCCCCGGCGCCCGGCGGCUCGAGCCCGGGUAAGUGUACAUAGUCUGCAUGCCGCCGGGCGCCAUGCCUGCAGGUCGACUCUAGAAAACAUG,binding signal,[12],1.38 log2 enrichment (interaction score)
same,binding signal,[13],2.73 log2 enrichment (interaction score)
same,binding signal,[4],2.86 log2 enrichment (interaction score)
GGCUAGAACUAGUGGAUCCCCCGGCGCCCGGCGGCUCGAGCCCGGGUAAGUGUAACUAGUCUGCAUGCCGCCGGGCGCCAUGCCUGCAGGUCGACUCUAGAAAACAUG,binding signal,[5],2.94 log2 enrichment (interaction score)
GGCUAGAACUAGUGGAUCCCCCGGCGCCCGGCGGCUCGAGCCCGGGUAAGUGUAUAUAGUCUGCAUGCCGCCGGGCGCCAUGCCUGCAGGUCGACUCUAGAAAACAUG,binding signal,[12],2.71 log2 enrichment (interaction score)
same,binding signal,[13],3.12 log2 enrichment (interaction score)
same,binding signal,[4],5.21 log2 enrichment (interaction score)
GGCUAGAACUAGUGGAUCCCCCGGCGCCCGGCGGCUCGAGCCCGGGUAAGUGUAAAAAGUCUGCAUGCCGCCGGGCGCCAUGCCUGCAGGUCGACUCUAGAAAACAUG,binding signal,[14],5.74 log2 enrichment (interaction score)
GGCUAGAACUAGUGGAUCCCCCGGCGCCCGGCGGCUCGAGCCCGGGUAAGUGUUAAUAGUCUGCAUGCCGCCGGGCGCCAUGCCUGCAGGUCGACUCUAGAAAACAUG,binding signal,[1],6.04 log2 enrichment (interaction score)
same,binding signal,[15],4.1 log2 enrichment (interaction score)
GGCUAGAACUAGUGGAUCCCCCGGCGCCCGGCGGCUCGAGCCCGGGUAAGGGUAAAUAGUCUGCAUGCCGCCGGGCGCCAUGCCUGCAGGUCGACUCUAGAAAACAUG,binding signal,[10],4.73 log2 enrichment (interaction score)
